# PP1 inh: PP1-alpha phosphatase inhibitors, primary screen, counter-screen for PP5 inhibitor project, biochemical, fluorescence, OMFP substrate, single point | Serine/threonine-protein phosphatase PP1-alpha catalytic subunit (Homo sapiens), P62136 | purified PP1alpha | inhibition, % at 6.7 µM | actives 0.9% (n = 320,000) | AID 2235, 2010;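 active means inhibition above the mean inhibition of all tested compounds plus 3 SD, computed separately for each screening campaign, cut at about 15% in these data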
# Calb FLC: C. albicans growth inhibition with fluconazole, primary screen, CaCi-2 strain, Alamar Blue fluorescence; actives 0.57% (n = 300,000); C. albicans CaCi-2 (fluconazole-resistant clinical isolate) + fluconazole, 48 h; growth inhibition, % (no concentration beside the values); AID 1979, 2009;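 active means growth inhibition above about 58% in most replicates, limit read from the data, passing the limit was not always enough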;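 further: all wells also contain fluconazole at 8 µg/ml as a sub-toxic cotreatment; 0% = median of DMSO wells and 100% = median of geldanamycin control wells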
# CSC inhib: cancer stem cell viability inhibitors, primary screen, luminescence. cancer stem cell-like cells viability. actives 1.1% (n = 300,000). inhibition, % at 7.5 µM; in the data active means inhibition above about 75%; tested in HMLE shEcad cells
# PP5 inh: PP5 phosphatase inhibitors, primary screen, biochemical, fluorescence | inhibition, % at 6.7 µM | actives 0.18% (n = 320,000) | purified PP5c, OMFP substrate fluorescence;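 active means inhibition above the campaign's mean inhibition across all tested compounds plus 3 SD, cut at about 9.5% in these data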;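 further: 0% = DMSO only and 100% = 100 µM cantharidin control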
# Target sequence (P53041 whole entry, looked up): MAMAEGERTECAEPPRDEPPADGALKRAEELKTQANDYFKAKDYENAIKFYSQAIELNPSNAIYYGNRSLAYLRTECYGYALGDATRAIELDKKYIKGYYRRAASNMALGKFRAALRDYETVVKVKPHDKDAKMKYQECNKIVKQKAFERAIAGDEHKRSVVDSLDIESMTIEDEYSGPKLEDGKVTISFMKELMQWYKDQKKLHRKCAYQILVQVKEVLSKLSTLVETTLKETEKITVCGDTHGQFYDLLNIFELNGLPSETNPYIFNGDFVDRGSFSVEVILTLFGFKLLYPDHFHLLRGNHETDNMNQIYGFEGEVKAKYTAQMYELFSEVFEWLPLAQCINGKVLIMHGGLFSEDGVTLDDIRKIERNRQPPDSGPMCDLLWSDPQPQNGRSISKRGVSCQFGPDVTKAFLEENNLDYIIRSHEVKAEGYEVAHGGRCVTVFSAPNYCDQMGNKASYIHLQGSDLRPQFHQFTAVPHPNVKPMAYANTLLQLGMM
# ALR inh: inhibitors of human ALR sulfhydryl oxidase, primary screen, biochemical, H2O2 detection, HRP-luminol luminescence, single point; purified ALR, DTT oxidation; inhibition, % (concentration not given with the values); actives 3.8% (n = 290,000);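 active means mean replicate inhibition above about 79%, with every replicate also reaching it, limit read from the data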
# Active calls of the source: *; / = not tested or not shown; ! = not confirmed by another sample. This is a sample that favours compounds with a hit; in the whole collection about 5.4% have one here.
SMILES,PP1 inh,Calb FLC,CSC inhib,PP5 inh,ALR inh
Cc1ccc(C(c2nnnn2CS(=O)(=O)c2ccc(C)cc2)N2CCCC2)cc1 (centres undefined),2,-2,2,0,-2
Cc1ccc(NC(=O)CSc2ccc(-c3ccco3)nn2)c(C)c1,-1,-17,3,2,50
CC(=O)N1CCN(c2ccc(NC(=O)c3ccc(Cl)cc3)cc2)CC1,2,6,-12,-3,3
C=CCn1c(=NC(=O)c2cc(-c3cccs3)nc3ccccc23)sc2cc(S(N)(=O)=O)ccc21,16*,5,62,2,0
O=C(CNc1ccccc1)N/N=C/c1ccc([N+](=O)[O-])o1,-3,18,7,-2,-44
CCn1c(CCNC(=O)c2ccc(C)cc2)n[nH]c1=S,1,-8,-12,1,1
O=C(/C=C/c1ccccc1)NC(NC(=S)Nc1ccc(Cl)cc1Cl)C(Cl)(Cl)Cl (centres undefined),15,-28,110*,3,-12
O=C(O)c1ccc(N/N=C/c2ccc(F)c(F)c2)cc1,-1,2,3,0,/
COc1ccc(C(=O)O/N=C2\CCCc3nonc32)cc1,-2,0,-4,1,-1
CC(C)N(Cc1cnn(C)c1)Cc1nc(-c2ccc(Cl)cc2)no1,-1,-58,-14,1,-5
CC1CC(C)CN(C(=O)c2cc3cc(Br)cc(Br)c3o2)C1 (centres undefined),8,6,89*,1,-3
CCOc1ccc(-c2nc(CSCC(=O)NCc3ccco3)c(C)o2)cc1,0,0,-16,2,98*
O=[N+]([O-])c1cc([N+](=O)[O-])c2cc3ccccc3nc2c1,-2,42,80*,-1,-19
CCOC(=O)c1ccc2nc(C)c(CCC(C)=O)c(Cl)c2c1,-4,13,25,1,4
CCN(CC)CCCCOc1ccccc1OC,0,-15,-3,-1,-20
OCCN(CCO)c1ccc2ccccc2c1,-2,21,-15,-1,98*
O=C(O)CC/C(=C\c1ccc(N2CCCC2)c([N+](=O)[O-])c1)c1nc2ccccc2s1,1,-6,27,-3,4
O=C1C2CC=CCC2C(=O)N1c1ccc(NCCc2ccccc2)c([N+](=O)[O-])c1 (centres undefined),0,8,80*,3,1
CC1=Nn2c(nnc2-c2cc(-c3ccccc3)n[nH]2)SC1,0,-7,-10,-1,-4
Cc1cc(=O)n2[nH]c(C)c(-c3ccccc3)c2n1,-1,13,-14,-2,10
CC(=O)c1ccccc1OCCn1nnc(-c2ccc(C)cc2)n1,1,24,-7,0,/
COC(=O)NNC(=O)c1ccc(C)c(Br)c1,-2,-5,-3,0,6
CCN1CCN(CCCNC(=O)c2ccc3c(c2)N(Cc2ccccc2)CCS3)CC1,-3,-8,8,3,99*
Cc1cccc(NC(=O)Cn2nnc(C(=O)NCc3ccco3)c2N)c1,-1,2,/,1,-3
Cc1ccc(-c2cc(C(=O)NC3=NCCS3)c3ccccc3n2)cc1C,2,0,11,2,90*
SMILES,PP1 inh,Calb FLC,CSC inhib,PP5 inh,ALR inh
O=C(NC(=S)N1CCOCC1)c1ccc(F)cc1,0,1,-15,2,7
C[C@H](NC(=O)c1cc2c(cn1)[nH]c1ccccc12)C(=O)O,/,2,1,/,98*
Oc1ccc(-c2cnns2)c(O)c1,2,24,10,4,99*
Oc1ccc(Cl)cc1CNc1ccc(Br)cn1,0,-3,-12,3,-3
CCOC(=O)CC[C@H](NC(=O)Cn1cnc2c(OCc3ccccc3)ncnc21)C(=O)OCC,/,/,-3,/,2
Cc1ccc(NC(=O)CCn2c(=S)oc3ccccc32)cc1,0,16,-7,2,-2
CCOC(=O)c1c(NC(=O)C2CCCO2)sc(C(N)=O)c1C (centres undefined),-6,-20,14,1,-1
COc1ccc(NC2=C(NCCO)C(=O)c3ccccc3C2=O)cc1,5,9,-1,9,-85
Cc1ccc(NC(=O)/C(=C\c2ccc([N+](=O)[O-])cc2)NC(=O)c2ccccc2)cc1,0,14,-14,-1,2
Cc1ccc(SCC(=O)N(C)C2CCS(=O)(=O)C2)cc1 (centres undefined),-7,29,-7,3,-3
O=C(Nc1cccc(F)c1)c1cccnc1N1CCOCC1,-5,-12,-13,0,85*
CN(C)S(=O)(=O)c1ccc(Cl)c(C(=O)OCC(=O)NC(=O)c2cccn2C)c1,-3,5,-1,-2,/
O=C(COC(=O)c1ccc(Br)o1)Nc1ncc([N+](=O)[O-])s1,-1,/,/,3,97*
Cc1ccc(S(=O)(=O)N2CCOCC2)cc1C(=O)Nc1ccccc1F,-4,/,-9,2,-2
Cc1cc(C(=O)CSC(C)c2nc3ccccc3c(=O)[nH]2)c(C)n1C (centres undefined),-2,-6,-4,0,99*
Cn1c(=O)cc(OCCCC(=O)NCc2ccc(F)cc2Cl)c2ccccc21,-4,-12,-7,0,3
COc1ccc(N/N=C(\C#N)C(N)=O)cc1,-6,-1,-2,3,98*
O=c1[nH]cc(S(=O)(=O)N2CCN(c3cccc(Cl)c3)CC2)c(=O)[nH]1,3,27,-5,4,-5
Cc1cc(C(=O)OCC(=O)c2cccc([N+](=O)[O-])c2)c2cccc(C)c2n1,-2,29,-7,1,-3
O=C(O)CCC(=O)N1N=C(c2c(-c3ccccc3)c3cc(Cl)ccc3[nH]c2=O)CC1c1ccco1 (centres undefined),3,26,1,2,-7
O=C(CSc1nc2ccccc2c(=O)[nH]1)c1ccccc1,-4,43,10,0,-12
C[C@@H]1O[C@@H](OC[C@H]2O[C@@H](Oc3cc(O)c4c(=O)cc(-c5ccc(O)c(O)c5)oc4c3)[C@H](O)[C@@H](O)[C@@H]2O)[C@H](O)[C@H](O)[C@H]1O,/,/,8,/,99*
Nc1ccc(N2CCN(c3ccc(F)cc3)CC2)cc1,3,103*,7,3,99*
CC(=O)c1ccc(N2CCC(c3cc(-c4ccc(Cl)cc4Cl)n[nH]3)CC2)c([N+](=O)[O-])c1,5,15,118*,6,-4
COc1ccc(NC(=O)NNC(=O)CCc2ccc(O)c(O)c2)cc1OC,-2,-6,-31,0,99*
CC(C)C(=O)Nc1ccc(C(=O)N/N=C/c2cc(Br)cc(Br)c2O)cc1,-1,-14,84*,1,-10
Cc1ccc(NC(=O)CSc2ncnc3ccccc23)cc1S(=O)(=O)N1CCOCC1,8,0,4,-2,99*

# Compound activity deposited in PubChem by several laboratories.
